# Test results: the supplement of paper PMC6555819
# Assays:
# Test in all cases: PBM binding z-score (relative to random genomic background probes); higher = stronger binding; sequences stand for … in GC…GCGATTGACAGCGTAGAATGAAGG
# [1] = system: RARb homodimer (NR concentration 270 nM)
# How it was run: (§1)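 Binding buffer was PBS pH 7.4 with 2% milk, 0.02% Triton X-100, 1 mM DTT, 0.2 mg/mL BSA and 0.4 mg/ml salmon testes DNA. In it, ligand-free nuclear receptor dimers were incubated 1 h on custom Agilent 4×180K protein-binding microarrays carrying double-stranded probes. Antibodies against each partner (one per run) detected binding, and z-scores were calculated against random background probes after regression normalization of scanned fluorescence.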
# [2] = system: RARg:RXRa (NR concentration 270 nM, RXRa partner concentration 90 nM)
# How it was run: as §1
# [3] = system: RARg homodimer (NR concentration 270 nM)
# How it was run: as §1
# [4] = system: RXRa DBDmut IVT, anti-RXR (DBD mutation: RXRa K156A/R161A, NR concentration 90 nM)
# How it was run: as §1
# [5] = system: RXRa homodimer (NR concentration 180 nM)
# How it was run: as §1
# [6] = system: THRa:RXRa (NR concentration 90 nM, RXRa partner concentration 90 nM)
# How it was run: as §1
# [7] = system: THRa homodimer (NR concentration 90 nM)
# How it was run: as §1
# [8] = system: VDR homodimer (NR concentration 270 nM)
# How it was run: as §1
Sequence,PBM binding z-score [1],PBM binding z-score [2],PBM binding z-score [3],PBM binding z-score [4],PBM binding z-score [5],PBM binding z-score [6],PBM binding z-score [7],PBM binding z-score [8]
CCGAGTATGTTATGGGGCATTCAGGCAACGGTGA,0.485,0.112,0.276,0.833,0.294,0.302,0.125,0.00991
ACAGACAGGTGAGTCAAGGTAACTCAGCTGGACG,0.0236,0.322,0.586,-0.585,0.518,3.73,0.299,-0.203
TAGCTTAGGTCATTCAGGGGCCAGTATAGAAAGC,3.41,6.43,5.18,2.36,3.35,3.72,1.83,1.69
CAAACTAGGTCAAGAGGTCAAAGACCGCTTCCCG,5.76,8.18,7.8,2.18,8.47,4.39,2.18,3.76
TTAACAAGGTGAAGGTCGTTGATCCCTCTGTAGA,1.5,1.38,1.26,0.219,1.88,2.4,0.923,0.715
ACAGACAGGTGGGTGAAGGTAACTCAGCTGGACG,0.378,0.052,0.248,-0.598,0.193,0.52,-0.174,-0.176
CCTAGCAGGCCAATCTGGGTAACTCAAGGCTTGA,-0.251,-0.429,-0.124,0.0487,-0.515,1.86,-0.653,-0.997
GTACCAAGGTGAATAGGTCATTGATGAGTAGGCG,3.98,4.79,3.34,-0.0633,3.5,2.82,0.757,0.849
ACTATTAGTTTACTTAGGGCAACCGATACGACGC,0.74,0.56,1.01,1.17,0.51,1.66,0.312,0.435
AGAATGAGGTTATCCGTAGATCAGGGAAGAAAGT,0.958,2.14,1.08,1.82,2.29,2.33,0.663,0.958
CGAACTAGGTCATCCCGGACAGTGAATACATTGA,2.84,3.68,4.66,2.33,2.6,2.86,1.4,1.91
ACTAGTTGGTCAGCTGAGGTCACTCACAATTCGG,4.24,3.48,3.38,1.11,3.13,4.98,4.9,2.68
CGTCCATGGTCAGCAGGTCAGTGAAAGCGACGTG,2.46,1.81,2.05,-0.144,0.937,0.887,-0.0849,-0.456
AATACAGGGTCAATAGGCCAGAGTAGGTACGAAT,3.5,5.29,4.37,2.4,4.89,3.03,0.474,2.13
TCGAGTAGGTTAGTCGGGGCTTTCAGCCAACATA,-0.364,-0.483,-0.728,0.169,-0.346,1.11,-0.892,-0.862
CAAACTAGGTCAAGGTCAAAATCGGTTTGTGCCA,4.77,5.74,6.36,2.64,5.55,4.32,3.13,3.88
TCAGACAGGTAAAGGTAACTCAGGTACGCAGTCG,0.829,0.751,0.576,1.53,1.08,1.67,0.705,0.388

Sequence,PBM binding z-score [1],PBM binding z-score [2],PBM binding z-score [3],PBM binding z-score [4],PBM binding z-score [5],PBM binding z-score [6],PBM binding z-score [7],PBM binding z-score [8]
CCTGCTAGGTCAATGGTCACCTAAAGCAGCTCGC,3.18,3.72,4.05,2.07,2.43,2.78,1.32,0.427
TAGCCTTGGTCATTCAGGGGCCAGTATAGAAAGC,1.09,2.02,0.792,-0.76,0.416,0.75,-0.852,-0.456
ACTACAGGGTCATCGTAGGCCAGAGTACGCACAG,3.45,5.52,5.09,3.26,5.9,4.64,1.27,3.36
GCAGACAGGTGAATCGCAGGTAACTCAGGGTGGC,0.0663,0.806,0.164,-0.612,0.449,1.31,-0.285,-0.754
GATACAGGGTCAGATAGAGGCCAGAGTATGGAAA,3.28,6.34,4.42,1.75,4.42,3.16,0.893,1.42
ATCTCTAGGTAAAAGTTCAGTTAATCCCGAGGAT,2.52,2.1,2.04,0.885,1.63,1.61,0.805,2.12
TCATATAGGGAAAAGGTGAAAGTCGGTGTGGTAA,2.04,1.27,0.821,2.07,1.93,1.27,0.582,0.643
ATAGAAAGGTCGTGAGGTGAGTATACAGAAAGGC,3.32,4.4,4.01,1.32,5.4,3.48,1.99,1.31
ATCGATAGGTCGAGGTGAGTATAGAGAAAGGGAA,1.05,1.68,2.13,-0.314,1.47,1.63,0.0105,-0.206
ATCGAAAGGTCGAGGTGAGTAAAGAGAAAGGGAA,2.34,4.22,4.38,0.813,4.08,2.63,0.539,0.357
GATACAGGGTCAGCTAGAGGCCAGAATATGGAAA,3.01,6.5,4.78,1.32,4.12,3.04,0.498,1
AGTAAAAGTTCATCTAGGTAACGTAAGATATGCT,3.63,4.68,5.23,4.63,3.77,3.05,0.0912,4.83
CCTACTGGGTCATCAGGTCATTGATATCAACGTT,4.25,5.07,5,2.14,4.38,3.97,3.17,3.06
GTACCAAGGTGAATGGGTCGTTGATGAGTAGGCG,1.33,1.28,0.93,-0.402,1.08,1.74,0.777,0.187
CCGACTGGGGCAAACGTTACCATACTCAGTACGA,0.0694,0.309,0.456,0.618,0.251,-0.227,-0.206,-0.371
ACAGACAGGTGATAAAGGTAACTCAGGCTATCAT,0.459,0.384,0.498,-0.109,0.225,1.15,-0.0543,-0.632
CCTACTGGGCCATAGGTCATTGATTCCAATGCTC,2.63,2.89,1.95,0.122,2.63,1.61,0.173,0.271
